# HTT ATP protect = Huntington cell model cytoprotection by ATP luminescence; Potency, µM (titrated, usually from 56.4 µM), actives largely listed as activators; 0.14% of 230,000 active; PC12 HTT-Q103 induced, cytoprotection, ATP luminescence, 40 h; note: nearly all actives have a fitted effect of over 45% in size
#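 Quantitative HTS on tebufenozide-induced (100 nM) PC12 cells expressing HTTQ103 exon 1–GFP; compounds tested as a concentration series; survival measured via cellular ATP.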
# ALDH1A1 inh = ALDH1A1 (human) enzyme inhibition; Potency, µM (top dose mostly 75.3 µM), hits mostly inhibitors; P00352; 7.3% of 220,000 active; Purified ALDH1A1, NADH fluorescence, propionaldehyde substrate; active = well fitted inhibition curve with a large enough effect, not every such curve was filed as active; inconclusive = small, poorly fitted or top-dose-only effect, or another doubt; inactive = no such curve, though single readings can be large or run the other way
# Target sequence (P00352 whole entry, looked up): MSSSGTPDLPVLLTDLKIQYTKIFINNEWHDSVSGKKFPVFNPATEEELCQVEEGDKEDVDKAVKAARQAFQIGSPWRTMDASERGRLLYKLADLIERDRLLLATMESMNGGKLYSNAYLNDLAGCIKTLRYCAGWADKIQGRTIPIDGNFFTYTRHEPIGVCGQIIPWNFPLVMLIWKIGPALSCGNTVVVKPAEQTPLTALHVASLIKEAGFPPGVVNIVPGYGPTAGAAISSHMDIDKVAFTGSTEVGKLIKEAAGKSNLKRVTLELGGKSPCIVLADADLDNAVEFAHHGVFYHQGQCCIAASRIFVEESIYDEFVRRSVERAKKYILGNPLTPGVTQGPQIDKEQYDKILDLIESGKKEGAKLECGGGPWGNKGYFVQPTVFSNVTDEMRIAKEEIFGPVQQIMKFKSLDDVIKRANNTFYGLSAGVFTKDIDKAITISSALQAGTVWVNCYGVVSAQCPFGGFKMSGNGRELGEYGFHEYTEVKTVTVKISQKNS
# PNC inhibitor = blocks assembly of the perinucleolar compartment. PC3M PTB-GFP, PNC prevalence imaging, 16 h; stronger effect = lower value. activity change (PNC), negative = inhibition, % at 10 µM. 3.1% of 140,000 active;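 active = readout at or below -70, meaning at least 70% loss of cells showing the perinucleolar compartment, a nuclear body marking cancer cells; inconclusive = readout between -30 and a set limit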
#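 Compounds are pinned in duplicate onto adhered PC3M cells stably expressing GFP-tagged PTB and incubated 16 h at 37 C. Cells are then fixed, nuclei stained with Hoechst, and PNC-positive cells counted.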
# CBFb RUNX1 block = CBF-beta/RUNX1 interaction disruption; Q01196+Q13951; 230,000 tested, under 10 active; AlphaScreen CBFb-His/RUNX1-biotin binding, biochemical; Potency, µM (highest dose often 59.8 µM), actives largely listed as inhibitors
#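 Room-temperature protein-protein interaction test with 30 nM each of His-tagged CBF-beta and biotinylated RUNX1, 15 min with compound, then 90 min with nickel plus streptavidin beads. Signal read in AlphaScreen mode.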
# HTT aggregate = inhibitors of mutant huntingtin aggregate formation in PC12 cells. PC12 HttQ103-GFP aggregates, Acumen cytometry, 40 h. Potency, µM (doses to about 46.1 µM), most hits filed as inhibitors. 1.1% of 220,000 active. AID 1688; note: nearly all actives have a fitted effect of over 60% in size
#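 Read-out: GFP aggregate count by laser scanning cytometer (488 nm excitation, 500-530 nm emission, 1–25 µm objects >6 SD above background). Cells: PC12, inducible HTTex1-Q103-GFP, 100 nM tebufenozide; compounds titrated.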
# HPGD inh = inhibitors of human 15-hydroxyprostaglandin dehydrogenase (HPGD); P15428; purified HPGD, NADH fluorescence kinetic, PGE2 substrate; Potency, µM, usual class: inhibitors; 4.3% of 150,000 active; AID 894; active = well fitted inhibition curve with a large enough effect, not every such curve was filed as active; inconclusive = small, poorly fitted or top-dose-only effect, or another doubt; inactive = no such curve, though single readings can be large or run the other way
#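 NADH formation kinetics: reaction with 30 uM PGE2 and 1 mM NAD+ (final), 20 nM enzyme, Tris-HCl pH 8 with Tween 20, after 15 min compound preincubation at room temperature. Fluorescence change, last versus first of five reads.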
# Hits are given with their value; 0 = inactive; ? = inconclusive; - = no result shown; [ ] = dose if it differs, or a comment. In the library only some 11% were active in any assay of this set; here they are far more common. Unless noted, calls come from the whole dose curve; as a rule, active = well fitted curve in the direction sought with a large enough effect; inconclusive = small, poorly fitted or top-dose-only effect, or another doubt; inactive = no such curve, though single readings can be large; an effect the other way counts as inactive or inconclusive.
SMILES,HTT ATP protect,ALDH1A1 inh,PNC inhibitor,CBFb RUNX1 block,HTT aggregate,HPGD inh
CC(=O)C1(C)CC2=C(CCCC2(C)C)CC1C (centres undefined),0,?,-,0,-,0
COc1ccc(S(=O)(=O)N2CCC(C(=O)N3CCCCC3)CC2)cc1Cl,0,0,0,0,0,16µM
C=CC1=C2C=C(C3CC3)N(Cc3ccccc3)C=C2C(=O)C(C)(OC(=O)c2ccco2)C1=O (centres undefined),0[10 µM],0[13.5 µM],-,0[13.1 µM],-,0
Nc1nc2ncc(C(=O)c3cc(Cl)cc(Cl)c3O)cc2s1,0[10 µM],?,-,0,0[9.22 µM],-
O=C(O)CCCC(=O)N1CCN(c2cccc(Cl)c2)CC1,0,?,-99,0,0,0
Cc1nnc(SCCCN2C(=O)c3ccccc3C2=O)o1,0,0,0,0,0,0
Cc1cc(/C=N/NC(=O)c2ccncc2)c(C)n1-c1ccccc1,0[10 µM],?,?,0,0,0
Cc1noc(C)c1COC(=O)C(c1ccccc1)c1ccccc1,0,11µM,-,0,0,-
O=C(CSC1=NC(=O)C(Cc2ccccc2)C(=O)N1)Nc1ncccn1 (centres undefined),0,0,?,0,0,-
CN1\C(=C/C=C/C=C/C=[N+](C)C)C(C)(C)c2ccccc21,0,25µM,-,0,10µM,-
CCOC(=O)N1CCN(C(=O)c2cc3c(=O)n(C)c4ccccc4c3n2C)CC1,0,0,0,0,0,0
COc1ccc(C(=O)N2C(=S)NC(=O)/C2=C\c2ccc(C)cc2)cc1,0[10 µM],?,?,0,0,28µM
CC(=O)c1cccc(NS(=O)(=O)c2ccc3c(c2)oc(=O)n3C)c1,0[1.9 µM],22µM,?,0,0,0
N#C/C(=C\c1c(N2CCOCC2)nc2ccccn2c1=O)S(=O)(=O)c1ccccc1,0,12.6µM,0,0,0,2µM
COc1ccc(-c2nnc3sc(CN4C(=O)c5ccccc5C4=O)nn23)cc1,0,?,0,0,0[9.22 µM],0
COc1ccc(CNC(=O)C2CCC(CNc3nc(=S)[nH]c4ccccc34)CC2)cc1 (centres undefined),0,0,-,0,0,-
CN1C[C@H](c2ccccc2)C(O)([C@]2(c3ccccc3)CN(C)C[C@@H](c3ccccc3)C2=O)[C@H](c2ccccc2)C1 (some centres undefined),0[10 µM],0[13.5 µM],-,-,-,0
CC1CCc2nc(NC(=O)Cc3cccs3)sc2C1 (centres undefined),0[0.074 µM],20µM,?,0,0,0
C=CCNC(=O)c1sc(=S)n(-c2ccc(C(=O)OCC)cc2)c1N,0,12.6µM,0,0,0,15.8µM
COc1ccc(N(Cc2cc(=O)[nH]c3ccccc23)C(=O)c2ccco2)cc1,0,14µM,0,0,0,0
COC(=O)c1onc(-c2c(Cl)cccc2Cl)c1C(=O)OC,0[10 µM],0,-,0,0[9.22 µM],-
Cc1ccccc1-c1n[nH]c(=S)n1/N=C/c1c(C)nn(-c2ccccc2)c1C,0[10 µM],0,?,0,0,3.55µM
CCOC(=O)N1CCN(C(=O)CN(c2cccc(C(F)(F)F)c2)S(=O)(=O)c2ccccc2)CC1,0[10 µM],0,0,0,?,?
O=c1c(-c2ccccc2)nc2cnc(N3CCOCC3)nc2n1Cc1ccc(F)cc1,0,?,-,-,-,-
O=C(N/N=C/c1ccncc1)c1cc([N+](=O)[O-])cc([N+](=O)[O-])c1O,0,?,?,0,0,28µM
SMILES,HTT ATP protect,ALDH1A1 inh,PNC inhibitor,CBFb RUNX1 block,HTT aggregate,HPGD inh
Cn1ncc(Br)c1C(=O)NC12CC3CC(CC(C3)C1)C2,0[10 µM],0,?,0,0,0
CC(=O)N(CC1CCCO1)c1nnc(-c2ccccn2)s1 (centres undefined),0[10 µM],?,?,0,0,0
C=CC1=C2C=C(C3CC3)N(C3CCCC3)C=C2C(=O)C(C)(OC(=O)c2ccco2)C1=O (centres undefined),0[10 µM],0[13.5 µM],-,0[13.1 µM],-,0
Cc1[nH]c(=S)c(C#N)c(-c2ccco2)c1C(=O)N(C)C,0,28.2µM,-,0,0,-
Cc1noc(C)c1C(=O)N1CCC[C@@]2(CCN(Cc3cc(C(F)(F)F)cc(C(F)(F)F)c3)C2)C1,0,0,-,-,-,0
N#CC(c1ccc(=O)[nH]n1)c1ccc(Cl)cc1Cl (centres undefined),0,0,-,0,0,-
Cc1ccc(N2C(S)=C(C#N)C(=O)NC2c2cccs2)cc1 (centres undefined),0[10 µM],0,-114,0,0,22µM
CC(C)(C)NC(=O)[C@@H]1CC[C@@H]2[C@@H]3CC[C@@H]4NC(=O)C=C[C@@]4(C)[C@H]3CC[C@]21C,?,0,-,0,0,0
CCCC/C=C/[C@@H](c1ccccc1)C1COC(=O)CC1O (some centres undefined),-,-,-,0,-,-
O=C(Nc1cccc(S(=O)(=O)N2CCOCC2)c1)c1ccccn1,0[10 µM],-,-,0,0[9.22 µM],-
CCN(CC(=O)NCc1ccccn1)S(=O)(=O)c1ccc(Cl)cc1,0,?,?,0,0,22µM
C=CCS(=O)(=O)c1nc2ccccc2s1,0,0.794µM,0,0,?,0
COc1ccc(CN(C2CCCC2)S(=O)(=O)c2ccc(-n3cnnn3)cc2)cc1OC,0[10 µM],1.78µM,0,0,0,0
O=c1oc2ccccc2c(NCc2cccc(F)c2)c1[N+](=O)[O-],0[10 µM],25.1µM,0,0,0,20µM
CCC(C)Sc1nc2c(c(=O)[nH]c(=O)n2C)n1CC(O)COc1ccccc1C (centres undefined),0[1.9 µM],14µM,0,0,0,40µM
CCOC(=O)c1cc(-c2ccncc2)nc2c1c(C)nn2-c1ccccn1,0[10 µM],?,-100,0,0,0
O=C(O)CC(Cn1[nH]nnc1=S)c1ccccc1 (centres undefined),0,10µM,?,0,0[9.22 µM],0
CCCOc1ccc(N2C(=O)CC(SCCN)C2=O)cc1 (centres undefined),0[1.9 µM],0.22µM,0,0,0,0
Cc1cc(C)nc(NC(=O)CSc2nnnn2-c2ccccc2)n1,0,7.1µM,0,0,0,0
CCOc1ccc(S(=O)(=O)NCc2ccccn2)cc1,0,?,-111,0,0,0
Cc1[nH]c(=O)[nH]c(=O)c1CSCC(=O)OCC(=O)Nc1ccccn1,0[10 µM],-,-,0,0[9.22 µM],-
Cc1nn(C)c2ncc(C(=O)c3cc(F)ccc3O)cc12,0[10 µM],0,0,0,0,0
Cc1cc2cc(CNC(=O)NC3CCCCC3)ccc2n1C,0[10 µM],0,0,0,0,28µM
CC1(C)CC(=O)C(N=Nc2ccc(Br)cc2)=C(O)C1,0[10 µM],-,-,0,0[9.22 µM],-
Cc1cc(C)c(NC(=O)C[C@H](CC(=O)O)c2cccc3ccccc23)c(C(=O)N2CCC3(CCCC3)CC2)c1,0,0,-,0,0,0
C#C[C@@]1(O)CC[C@@H]2[C@@H]3CCC4=CC(=O)CC[C@@H]4[C@H]3CC[C@]21CC,0,0,-,0,-,0
Cc1ccc(-c2cc(-c3ccccc3)no2)c(O)c1,0[10 µM],0,0,0,0,0
Cc1ccc2[nH]c(=O)c(C(c3nnnn3CC3CCCO3)N3CCc4ccccc4C3)cc2c1 (centres undefined),0,?,0,0,0,?
CN(C(=O)c1cc2sccc2n1C)C1CCCCC1,0[10 µM],?,0,0,0,18µM
COc1cccc(Nc2nnc(SCc3cc([N+](=O)[O-])cc4c3OCOC4)s2)c1,0,0,0,0,?,0

# Screening results from PubChem.
